This is an account of results in PMC5700166.

In this assay the target is T1, GST-Nv-NF-kB (Ser allele) (Nematostella vectensis, UniProt A7UNT2 2-411).
T1 sequence: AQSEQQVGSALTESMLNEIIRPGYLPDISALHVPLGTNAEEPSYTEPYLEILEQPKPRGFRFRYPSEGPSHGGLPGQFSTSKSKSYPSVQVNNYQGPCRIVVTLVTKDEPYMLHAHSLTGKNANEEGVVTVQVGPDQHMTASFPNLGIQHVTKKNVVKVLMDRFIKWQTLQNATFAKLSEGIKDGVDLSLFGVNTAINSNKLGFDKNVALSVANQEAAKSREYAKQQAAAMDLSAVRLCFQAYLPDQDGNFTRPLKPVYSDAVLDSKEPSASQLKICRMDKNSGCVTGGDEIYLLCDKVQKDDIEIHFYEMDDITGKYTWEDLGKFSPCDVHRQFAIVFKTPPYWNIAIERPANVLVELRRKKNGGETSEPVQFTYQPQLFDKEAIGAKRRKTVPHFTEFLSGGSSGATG
The assay is described as follows: protein-binding microarray (PBM); PBM: ~300 nM protein, 6 mM HEPES pH 7.8, 80 mM KCl, 0.5 mM EDTA, 0.5 mM EGTA, 6% glycerol, 35 ng/ul poly-dIdC, 1% milk, 1 h, room temperature; Ap Aiptasia and Nv Nematostella (sea anemones) / Co Capsaspora / Aq Amphimedon (sponge) / Dm Drosophila / Hu human; RHD is the Rel homology domain; high values mean tight binding. The following applies: dsDNA, one strand shown.
Turning to “CCGATTAACATCAGGGTAATTTATGATGTTAATCGGGTCTTGATTCGCTTGACGCTGCTG”, the binding signal was 6 z-score.

“CCGATTAACATCAGACCCCCCCCTGATGTTAATCGGGTCTTGATTCGCTTGACGCTGCTG” returned a binding signal of 3.56 z-score.

In turn, “CCGATTAACATCAATCCCCCCCCTGATGTTAATCGGGTCTTGATTCGCTTGACGCTGCTG” returned a binding signal of 6.45 z-score. The value for “CCGATTAACATCACGGGGGGGGCTGATGTTAATCGGGTCTTGATTCGCTTGACGCTGCTG” was 2.3 z-score. On to “CCGATTAACATCAGGGGGAACAATGATGTTAATCGGGTCTTGATTCGCTTGACGCTGCTG”, for which the binding signal is 6.27 z-score. The value for “CCGATTAACATCAGAACCCCCCCTGATGTTAATCGGGTCTTGATTCGCTTGACGCTGCTG” was 5.04 z-score; that for “CCGATTAACATCAGAAACTTCCCTGATGTTAATCGGGTCTTGATTCGCTTGACGCTGCTG” was 4.61 z-score; that for “CCGATTAACATCAGGGGGGGAGATGATGTTAATCGGGTCTTGATTCGCTTGACGCTGCTG” was 4.31 z-score.

In the case of “CCGATTAACATCAATACCCCCCCTGATGTTAATCGGGTCTTGATTCGCTTGACGCTGCTG”, the binding signal was 4.49 z-score. The value for “CCGATTAACATCAGGGGACGTTATGATGTTAATCGGGTCTTGATTCGCTTGACGCTGCTG” was 4.91 z-score; that for “CCGATTAACATCACAGCCCCCCCTGATGTTAATCGGGTCTTGATTCGCTTGACGCTGCTG” was 3.62 z-score; that for “CCGATTAACATCACACTCCCCCCTGATGTTAATCGGGTCTTGATTCGCTTGACGCTGCTG” was 4.56 z-score. The value for “CCGATTAACATCAAAGCACCCCCTGATGTTAATCGGGTCTTGATTCGCTTGACGCTGCTG” was 4.9 z-score; that for “CCGATTAACATCACCAAACCCCCTGATGTTAATCGGGTCTTGATTCGCTTGACGCTGCTG” was 6.38 z-score.
